Screens deposited in PubChem BioAssay by National Center for Advancing Translational Sciences (NCATS).
Rows were chosen to be rich in hits. Some 7.3% of all compounds tested hit in one or more screens of this group.
Rab9 promoter act = qHTS Assay for Rab9 Promoter Activators. 2.8% of 320,000 active. Huh7 Rab9 promoter-luciferase reporter, luminescence, 24 h. Potency, µM (top dose mostly 9.22 µM), for the others: top-dose activation, negative = inhibition, actives largely listed as activators; note: % of control where 0% means no effect; nearly all actives have a fitted effect of over 60% in size
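Cells were plated at 1500 per well in reduced-serum medium with 10% FBS and left 2 h. Compound in DMSO was then added for 24 h at 37 °C. Reporter signal was read by luminescence after 10 min with luciferase detection reagent.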
FLuc modulator = qHTS profiling assay for firefly luciferase inhibitor/activator using purifed enzyme and Km concentrations of substrates (counterscreen for miR-21 project); purified FLuc, Km substrates, luminescence inhibition; Luciferin 4-monooxygenase (Photinus pyralis), P08659; AID 588342, 2011; 6.9% of 360,000 active; Potency, µM (series often up to 57.5 µM), for the others: at the top dose activity change, negative = inhibition, hits mostly inhibitors;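 note: plate controls were vehicle for no effect and reference inhibitor for full effect; nearly all actives have a fitted effect of over 55% in size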
Target sequence (P08659 whole entry, looked up): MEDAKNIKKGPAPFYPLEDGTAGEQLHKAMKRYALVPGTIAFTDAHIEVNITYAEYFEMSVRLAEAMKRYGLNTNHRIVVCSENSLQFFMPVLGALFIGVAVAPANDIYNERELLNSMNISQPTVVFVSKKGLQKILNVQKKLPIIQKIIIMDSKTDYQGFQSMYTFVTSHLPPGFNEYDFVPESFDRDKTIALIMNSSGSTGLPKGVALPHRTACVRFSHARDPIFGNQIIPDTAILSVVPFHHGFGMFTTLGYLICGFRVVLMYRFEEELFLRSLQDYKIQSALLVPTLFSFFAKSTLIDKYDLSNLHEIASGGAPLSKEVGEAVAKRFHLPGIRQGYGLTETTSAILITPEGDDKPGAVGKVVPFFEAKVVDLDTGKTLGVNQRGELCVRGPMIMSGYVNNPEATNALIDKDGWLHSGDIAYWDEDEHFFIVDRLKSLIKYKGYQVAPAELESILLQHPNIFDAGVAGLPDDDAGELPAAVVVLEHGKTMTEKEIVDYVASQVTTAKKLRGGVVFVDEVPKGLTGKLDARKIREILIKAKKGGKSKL
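Purified P. pyralis luciferase, 10 nM final, with Km-level 10 uM D-luciferin and 10 uM ATP in 50 mM Tris acetate pH 7.5, 10 mM Mg acetate, 0.01% Tween-20, 0.05% BSA; 6-point qHTS titration about 60 µM downward; luminescence read.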
NPC1 prom act = qHTS Assay for NPC1 Promoter Activators; Huh7 NPC1 promoter luciferase reporter, 24 h; Potency, µM (titrated, usually from 9.22 µM), inactives show at the highest dose activation, most hits filed as activators; 2.4% of 320,000 active; AID 485313, 2010; note: % of control where 0% means no effect; nearly all actives have a fitted effect of over 60% in size
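Huh7 reporter cells (NPC1 promoter driving luciferase) are dosed with compound for 24 h at 37 °C, 5% CO2; luciferase detection reagent is then added and luminescence measured after 10 min at ambient temperature.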
ELG1 genotox = qHTS screen for small molecules that induce genotoxicity in human embryonic kidney (HEK293T) cells expressing luciferase-tagged ELG1 | Potency, µM (series often up to 46 µM), inactives show at the highest dose activity change, positive = activation, usual class: activators | HEK293T ELG1-luciferase reporter, luminescence, 16 h | 1.3% of 330,000 active; note: % of control where 0% means no effect; nearly all actives have a fitted effect of over 60% in size
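Luminescence read-out: rising ELG1-luciferase signal, reflecting elevated ELG1 protein under genetic stress, flags genotoxic compounds. Cells were treated for 16 hr at 37 °C before ONE-Glo detection.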
p53 reactivator = qHTS assay for re-activators of p53 using a Luc reporter. 0.063% of 320,000 active. H1299 p53-A138V BP100-luciferase reporter, luminescence, 24 h. AID 504706, 2011. Potency, µM (titrated, usually from 92.2 µM), without a hit: at the top dose activity change, positive = activation, most hits filed as activators; note: % of control where 0% means no effect; nearly all actives have a fitted effect of over 45% in size
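H1299 (p53-null), stable ts p53-A138V + BP100-Luc; 1000 cells/well, Opti-MEM/10% FBS; cpd 4 pt, 1:5; 24 h, 37 deg C, 5% CO2; detection reagent 10 min RT; luminescence.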
SMN2 splice up = qHTS Assay for Enhancers of SMN2 Splice Variant Expression. Potency, µM (doses to about 46.1 µM), for the others: top-dose activity change, positive = activation, most hits filed as activators. HEK293 SMN2-luciferase splicing reporter, luminescence, 30-36 h. 2.8% of 210,000 active. AID 1458, 2008; note: % of control where 0% means no effect; nearly all actives have a fitted effect of over 55% in size
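HEK293 cells carry an SMN2 […]–luciferase reporter in which exon 7 inclusion puts luciferase in frame. Cells were plated 10-12 h before compound addition, then incubated 30-36 h at 37C. ONE-Glo luminescence was read; sodium butyrate at 4.5 mM final served as control.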
* hit, by the source's call. Calls come from the whole dose curve; as a rule, active = well fitted curve in the direction sought with a large enough effect; inconclusive = small, poorly fitted or top-dose-only effect, or another doubt; inactive = no such curve, though single readings can be large; an effect the other way counts as inactive or inconclusive. Potency is the fitted concentration of half-maximal effect.

What do the screens show for `Cc1cc(C)n2nc(C(=O)OCC(=O)N(Cc3ccccc3)C(C)C)nc2n1`?
Rab9 promoter act: 2%; FLuc modulator: 12%; NPC1 prom act: -13%; ELG1 genotox: 3%; p53 reactivator: 5%

How did O=C1C(C=NCc2ccccn2)=C(O)c2ccccc21 do in these assays?
Rab9 promoter act: 4µM*; FLuc modulator: 12µM*; NPC1 prom act: 2.2µM*; ELG1 genotox: inconclusive; p53 reactivator: 5%; SMN2 splice up: 5.6µM*

How did COc1ccc(-n2nc(C(=O)Nc3ccc(C)cn3)c3c4ccccc4n(C)c3c2=O)cc1 do in these assays?
FLuc modulator: -2%; SMN2 splice up: -3%

Results for CCc1cc2c(=O)c(-c3cscn3)coc2cc1OC ?
Rab9 promoter act: 2µM*; FLuc modulator: 1.7µM*; NPC1 prom act: 3.5µM*; ELG1 genotox: inconclusive; p53 reactivator: 15%; SMN2 splice up: 13µM*

Results for CCc1ccc(CNc2ncc(-c3cccc(OC)c3)n2C)cc1 ?
FLuc modulator: -14%; SMN2 splice up: -15%

How did Cc1ccc(-n2c(C)cc(/C=N/NC(=O)c3ccncc3)c2C)cc1 do in these assays?
Rab9 promoter act: 4%; FLuc modulator: 5.4µM*; NPC1 prom act: 1%; ELG1 genotox: inconclusive; p53 reactivator: -2%; SMN2 splice up: -27%

Results for CCOc1cc2sc(N3CCC(C(=O)NCCCN4CCCC4=O)CC3)nc2cc1Br ?
Rab9 promoter act: 1%; FLuc modulator: 15µM*; NPC1 prom act: 15%; ELG1 genotox: -3%; p53 reactivator: 8%

Results for O=C1CC(c2ccc(Cl)cc2)Sc2nc(-c3ccc(F)cc3)nn21 (stereo unspecified) ?
FLuc modulator: inconclusive; SMN2 splice up: 5%

Results for CCC1=C2CC[C@H]3C(=O)NC(=O)[C@H]3[C@H]2[C@@]2(C)C(=NCCOC)OC(=O)N2C1=O ?
SMN2 splice up: -11%

Results for O=Cc1ccsc1B(O)O ?
SMN2 splice up: -3%

Results for OC(COc1ccc2cc(Br)ccc2c1)CN1CCCC1 (stereo unspecified) ?
Rab9 promoter act: 14%; FLuc modulator: 12µM*; NPC1 prom act: 10%; ELG1 genotox: inconclusive; SMN2 splice up: 6%

Results for O=C(Cn1ccn(-c2ccc(F)c(F)c2)c(=O)c1=O)c1ccc(F)cc1 ?
FLuc modulator: -6%

Results for COc1ccc(OC)c(CCNC(=O)CCC(=O)N2CCOc3ccc(C)cc32)c1 ?
Rab9 promoter act: -4%; FLuc modulator: 0%; NPC1 prom act: -5%; ELG1 genotox: -3%

Results for O=C(/C=C/c1cccs1)c1ccc(NC(=O)c2cccc(Br)c2)cc1 ?
Rab9 promoter act: 18%; FLuc modulator: -13%; NPC1 prom act: 20%; ELG1 genotox: 2%; p53 reactivator: 7%; SMN2 splice up: inconclusive

How did Nc1c(-c2ccccc2)cnn1-c1cccc(Cl)c1 do in these assays?
Rab9 promoter act: 1.4µM*; FLuc modulator: 3.4µM*; NPC1 prom act: 1.1µM*; ELG1 genotox: inconclusive; p53 reactivator: inconclusive

Results for COc1cccc(/C=N/NC(=O)c2cccc3ccccc23)c1 ?
Rab9 promoter act: -2%; FLuc modulator: -11%; NPC1 prom act: 10%; ELG1 genotox: -6%; p53 reactivator: 11%

How did O=C1C2C3C=CC(C4CC34)C2C(=O)N1/N=C/c1c[nH]c2ccccc12 (stereo unspecified) do in these assays?
Rab9 promoter act: 2µM*; FLuc modulator: 1.9µM*; NPC1 prom act: 4µM*; ELG1 genotox: 17%; p53 reactivator: -1%

What do the screens show for `O=C(N/N=C/c1cccnc1)c1sc2ccccc2c1Cl`?
Rab9 promoter act: 11%; FLuc modulator: 19µM*; NPC1 prom act: 0%; ELG1 genotox: 8%; p53 reactivator: inconclusive

How did COc1ccc(-c2csc(NC(=O)C3=NN(c4ccccc4)C(=O)CC3)n2)cc1 do in these assays?
Rab9 promoter act: -3%; FLuc modulator: 7.6µM*; NPC1 prom act: -1%; ELG1 genotox: -11%; p53 reactivator: 10%; SMN2 splice up: -95%

Results for CC(=O)N(c1nnc(-c2ccc(C)cc2)s1)C1CCCC1 ?
Rab9 promoter act: inconclusive; FLuc modulator: 13µM*; NPC1 prom act: 0%; ELG1 genotox: inconclusive

What do the screens show for `O=C(OCC(=O)N1CCc2ccccc21)c1ccccc1[N+](=O)[O-]`?
Rab9 promoter act: 0.63µM*; FLuc modulator: 0.15µM*; NPC1 prom act: 0.79µM*; ELG1 genotox: inconclusive; p53 reactivator: inconclusive

Results for CN(C)c1ccc(NC(=O)C(=O)NCCOc2ccccc2)cc1 ?
Rab9 promoter act: 15%; FLuc modulator: -2%; NPC1 prom act: 1%; ELG1 genotox: -3%; p53 reactivator: 0%; SMN2 splice up: 9%

What do the screens show for `COC(=O)c1ccc(/C=C/c2ccc3cccc(OC)c3n2)cc1`?
Rab9 promoter act: 3%; FLuc modulator: 5.4µM*; NPC1 prom act: 0%; ELG1 genotox: -5%; p53 reactivator: -1%; SMN2 splice up: -4%

What do the screens show for `N#Cc1cnn2c(N)c(-c3ccc(Cl)cc3)cnc12`?
Rab9 promoter act: 18%; FLuc modulator: -6%; NPC1 prom act: 0%; ELG1 genotox: 4%; p53 reactivator: 2%; SMN2 splice up: 1%

Results for CCc1ccccc1Nc1nc(-c2cccnc2)cs1 ?
Rab9 promoter act: inconclusive; FLuc modulator: inconclusive; NPC1 prom act: 28%; ELG1 genotox: -4%; p53 reactivator: 5%

How did O=C(Nc1nc(-c2cc(F)ccc2F)cs1)C1=NN(c2ccccc2)C(=O)CC1 do in these assays?
Rab9 promoter act: 2%; FLuc modulator: inconclusive; NPC1 prom act: -2%; ELG1 genotox: -4%; p53 reactivator: 6%; SMN2 splice up: -15%

How did O=C(Cn1cnc2ccccc2c1=O)N1CCOCC1 do in these assays?
Rab9 promoter act: 3%; FLuc modulator: 1%; NPC1 prom act: -3%; ELG1 genotox: -2%; p53 reactivator: 28%; SMN2 splice up: -14%
